Consider 5 compounds from the supplement of paper PMC6522484.

The subject of test [1] is DLD1. In words: cell viability (CellTiter-Glo) relative to plate median (fraction of plate median); higher = more viable cells. The note with it: 5 µM; treatment time 24 h; reporter: 7TFP. An outline of the steps: (§1)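 Values are well luminescence normalised to the plate median, from either a firefly luciferase or a CellTiterGlo readout on parallel plates. The cells, colorectal cancer lines stably transduced with lentiviral 7TFP or TCF4/Wnt firefly luciferase reporters, were treated with library compounds at a final 5 µM for 24 h. The mean of two independent replicates is listed.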
A general note: Cellular ATP, detected with luciferase, serves as a proxy for viable cell number.

Another test deals with HCT116. The description is as above. The note with it: 5 µM; treatment time 24 h; reporter: TCF4/Wnt. An outline of the steps:
as §1

Test [2] concerns SW480. Described as above. The note with it: 5 µM; treatment time 24 h; reporter: 7TFP. An outline of the steps: as §1
Test [3] has as its system DLD1. In words: TCF/Wnt firefly luciferase reporter signal relative to plate median (fraction of plate median); higher = higher Wnt reporter signal. The note with it: 5 µM; treatment time 24 h; reporter: 7TFP. Summed up:
as §1
On the technique in general: Reporter assays use an easily measured gene product as a stand-in for the process of interest.

The test system of test [4] is SW480. The test is described as above. The note with it: 5 µM; treatment time 24 h; reporter: 7TFP. An outline of the steps: as §1

SMILES strings stand for the structures. ± gives the standard deviation of the averaged measurements.

As to `O=C(O)c1cc(O)ccc1O`, the cell viability with DLD1 [1] turned out to be 0.954 ± 0.0099; with HCT116, 0.999 ± 0.059; with SW480 [2] it was 1.005 ± 0.0071. For the same compound, the “TCF/Wnt firefly luciferase reporter signal” value in the test on DLD1 [3] is 1.04 ± 0.069; with SW480 [4], 1.09.
In the case of `CCOc1ccc2nc(S(N)(=O)=O)sc2c1`, the cell viability with DLD1 [1] was found to be 0.972 ± 0.054; in the test with HCT116, 0.896 ± 0.15; with SW480 [2], 0.961 ± 0.014. For the same compound, the “TCF/Wnt firefly luciferase reporter signal” value is 0.704 ± 0.088 in the test with DLD1 [3] and 0.891 ± 0.091 in the test on SW480 [4].
Turning to `COc1cc2c(cc1OC)-c1cc3ccc(OC)c(OC)c3c[n+]1CC2`, the cell viability with DLD1 [1] came to 0.983 ± 0.067; with HCT116, 0.896 ± 0.16; in the test with SW480 [2], 0.949 ± 0.054. For the same compound, the “TCF/Wnt firefly luciferase reporter signal” value with DLD1 [3] is 1.105 ± 0.0071; with SW480 [4], 1.01 ± 0.073.
As for `CC(C(=O)O)c1ccc(C(=O)c2cccs2)cc1` (stereo not given), the values for the cell viability with DLD1 [1], in the test on HCT116 and in the test on SW480 [2] were 1.01 ± 0.021, 1.025 ± 0.0071 and 1.02 ± 0.014, respectively. In addition, the “TCF/Wnt firefly luciferase reporter signal” value in the test with DLD1 [3] was 0.996 ± 0.021; with SW480 [4], 0.999 ± 0.072.
Consider `OCC(O)CN1CCN(c2ccccc2)CC1` (stereo not given), for which the results for the cell viability in the test with DLD1 [1], with HCT116 and with SW480 [2] were 0.979 ± 0.058, 0.995 ± 0.035 and 0.964 ± 0.033, respectively. The entries for the “TCF/Wnt firefly luciferase reporter signal” value in the test on DLD1 [3] and in the test with SW480 [4] were 0.83 ± 0.029 and 0.9255 ± 0.005, respectively.
